Source: PubChem
Sm TGR inh: inhibitors of Schistosoma mansoni thioredoxin glutathione reductase. Q962Y6. purified TGR, DTNB reduction, TNB absorbance 405 nm. Potency, µM (highest dose often 114 µM), for the others: at the highest dose activity change, negative = inhibition, actives largely listed as inhibitors. 3% of 360,000 active. AID 485364; further: potency means the concentration at half of the fitted maximal effect; nearly all actives have a fitted effect of over 60% in size
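Kinetic colorimetric format: TGR-catalysed, NADPH-driven DTNB reduction monitored via TNB absorbance. Enzyme dispensed at 20 nM; compound exposure 15 min at room temperature before reaction start.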
Vaccinia mCherry: inhibitors of vaccinia virus infection (mCherry reporter signal) | Vaccinia virus mCherry reporter infection, fluorescence | Potency, µM (series often up to 36.5 µM), without a hit: at the highest dose activity change, negative = inhibition, hits mostly inhibitors | 0.63% of 310,000 active; calls by dose curve; tested in A549 cells; further: potency means the concentration at half of the fitted maximal effect; nearly all actives have a fitted effect of over 35% in size
HCV inhibitor: inhibitors of hepatitis C virus infection; Potency, µM (highest dose often 41.8 µM), for inactives: top-dose activity change, negative = inhibition, hits mostly inhibitors; 3.4% of 340,000 active; Huh7.5.1 HCVcc-Cre infection, luciferase reporter, 44 h; further: potency means the concentration at half of the fitted maximal effect
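Infectious HCVcc-Cre (~0.5 moi) was added to cells just after compound, with cells seeded 4 h earlier at 1,000 per well. Luciferase activity after 44 h culture reported infection; substrate was incubated 15 min at room temperature before reading.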
FMDV inh: foot and mouth disease virus antiviral activity. Potency, µM (titrated, usually from 57.9 µM), for inactives: at the highest dose activity change, negative = inhibition, most hits filed as inhibitors. 1.2% of 410,000 active. FMDV antiviral cell-based qHTS; calls by dose curve; tested in HEK293T cells; further: read-out not given here; potency means the concentration at half of the fitted maximal effect; nearly all actives have a fitted effect of over 45% in size
VACV Venus inh: vaccinia inhibition (Venus reporter); Vaccinia virus Venus reporter expression, fluorescence; Potency, µM (series often up to 36.5 µM), without a hit: at the top dose activity change, negative = inhibition, most hits filed as inhibitors; 0.46% of 330,000 active; AID 720580; calls by dose curve; tested in A549 cells; further: potency means the concentration at half of the fitted maximal effect; nearly all actives have a fitted effect of over 30% in size
HCMV inh: human cytomegalovirus inhibition; HFF cells, HCMV-luciferase reporter, 72 h; stronger effect = lower value; activity change, negative = inhibition, % at 57.5 µM; 4.5% of 410,000 active; AID 1259415; in the data active means activity change below about -60%; inconclusive means no clear call, values can overlap the other calls; inactive means above about -39%
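Cell-based, HFFs, 1000 cells/well, 16 h 37C; cpds in DMSO + HCMV-luc, MOI 1 PFU/cell; 72 h 37C; OneGlo luminescence after 5 min RT; norm. to buffer vs Salinomycin 10uM.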
* hit, by the source's call; i = inactive; u = inconclusive; x = no result given; ! = not confirmed by another sample; [ ] = another dose, or the depositor's remark. A selection: hits, their analogues and other compounds. The true share with any hit is near 9.3%. Unless noted, the call rests on the fitted dose curve; in most records, active means well fitted curve in the direction sought with a large enough effect; inconclusive means small, poorly fitted or top-dose-only effect, or another doubt; inactive means no such curve, though single readings can be large; an effect the other way counts as inactive or inconclusive. On the % scale 0 is the no-effect control and ±100 the full control effect.

SMILES	Sm TGR inh	Vaccinia mCherry	HCV inhibitor	FMDV inh	VACV Venus inh	HCMV inh
N#CCCN(C(=O)COC(=O)/C=C/c1cccs1)c1ccccc1	x	i	3.5%	-10.9%	7.1%	-13.1
COc1ccc(CCn2c(=N)c(C(=O)NCc3ccco3)cc3c(=O)n4ccccc4nc32)cc1OC	x	x	u	-12.5%	x	-94.9*
Cc1occc1-c1nnc(SCC(=O)c2ccc(Cl)cc2)n1CC1CCCO1 (stereo unspecified)	20µM*	-8.1%	-1.3%	4.2%	-1.4%	12.5
COc1ccccc1CNC(=O)COC(=O)c1cccc(S(=O)(=O)N2CCOCC2)c1	-1.1%	-10.0%	11.2µM*	-6.5%	-1.9%	-31.6
O=C(O)CCNS(=O)(=O)c1ccc2c(c1)CCCC2	-2.8%	i	13.3%	5.1%	-7.0%	-17.8
COc1ccc(N2C3=C(CC4=C2CCCC4=O)C(=O)CCC3)cc1	39.8µM*	i	u	u	-10.2%	u
Cc1cc2c(cc(C(=O)OC(C(=O)NCC3CCCO3)C(C)C)n2C)o1 (stereo unspecified)	1.0%	x	u	u	x	u
[O-]/C(=C(\C(=S)Nc1ccc(Cl)cc1)[n+]1ccccc1)c1ccc(OC(F)F)cc1	-20.6%	x	11.2µM*	-15.9%	x	u
O=C(O)c1cccc(N/N=C/c2cccc3ccccc23)c1	0.0%	-3.1%	7.3%	3.98µM*	-0.6%	133.5
COc1cccc(NC(=O)Nc2nc(SC)ns2)c1	-19.3%	u	-8.9%	-5.8%	-15.2%	u
O=C(NCCc1ccccc1)C1CCN(C2CCN(Cc3ccc(CO)o3)CC2)CC1	2.5%	-16.5%	-22.2%	-10.9%	-8.3%	20.2
COc1cc2c(cc1NC(=O)C(C)OC(=O)C1CC(=O)N(Cc3ccco3)C1)oc1ccccc12 (stereo unspecified)	-20.8%	-4.0%[1.46 µM]	14.1µM*	0.0%	-27.9%	172.2
COc1cc(CNc2ccccc2SC)ccc1O	2.24µM*	-21.4%	x	15.4%	-11.2%	16.1
CCOC(=O)c1ccc(NC(=O)CCc2nc(-c3ccc(C)cc3)no2)cc1	0.1%	x	8.91µM*	u	x	-30.4
Cc1c(C(=O)NCc2ccc(C(C)C)cc2)sc(=O)n1Cc1ccc(S(=O)(=O)N(C)C)cc1	x	-5.0%	x	11.2µM*	-27.6%	-68.1*
CNc1nc(NCc2ccccc2)nc(N)c1[N+](=O)[O-]	-24.1%	x	-6.5%	4.4%	x	45.2
CCC(=O)Nc1cc2nn(-c3ccc(OC)cc3)nc2cc1C	5.2%	-11.7%	-22.4%	x	-8.1%	10.3
CCCCN(c1ccccc1)c1ncnc(N)c1[N+](=O)[O-]	-19.0%	x	-11.0%	-18.8%	x	-102.3*
COc1ccc(-c2nc(C(=O)NCCCN3CCOCC3)cc3c2[nH]c2ccccc23)cc1OC	-4.2%	-21.1%	12.6µM*	u	-17.0%	3.4
COc1cc2c(cc1NC(=O)Nc1cccc(C)c1)oc1ccccc12	-3.0%	-28.4%	u	4.2%	-13.8%	2.7
OCCN1CCN(CCCN2c3ccccc3Sc3ccc(Cl)cc32)CC1	-8.7%	u	u	-21.1%	u	-7.7
O=[N+]([O-])c1ccc(O)c(-c2cc(C(F)(F)F)nc(-c3ccccc3)n2)c1	-5.0%	x	1.41µM*	u	x	-100.6*
Cn1cc([N+](=O)[O-])c(C(=O)NNC(=O)c2ccc([N+](=O)[O-])cc2Cl)n1	-13.3%	i	2.7%	5.7%	-7.2%	11.1
CC1CC(NC(=O)c2ncn[nH]2)CC(C)(C)C1 (stereo unspecified)	6.3%	i	-20.8%	x	-11.4%	1.8
COc1cccc(Nc2nc(-c3ccccc3)nc3ccccc23)c1	-5.3%	-4.1%	10µM*	-22.8%	-19.1%	-11.7
SMILES	Sm TGR inh	Vaccinia mCherry	HCV inhibitor	FMDV inh	VACV Venus inh	HCMV inh
O=C(CCC1CCCN(C(=O)c2ccc3[nH]ccc3c2)C1)N1CCN(c2ccccn2)CC1 (stereo unspecified)	0.0%	-2.2%	u	u	-17.9%	-83.2*
Cc1ccc(S(=O)(=O)N2CCCCC2)cc1NCC(=O)Nc1ccc(Br)cc1F	x	u	x	u	u	-85.8*
CCOC(=O)c1ccccc1NC(=O)c1c(F)c(F)c(F)c(F)c1F	-0.5%	x	10µM*	-24.6%	x	-4.7
CN(C)CCn1cnc2c(c1=N)C(c1ccccc1)c1ccc3ccccc3c1O2 (stereo unspecified)	-10.4%	x	12.6µM*	0.0%	x	-97.7*
Cc1ccc(Oc2nnc(-c3ccc(C)cc3)c3ccccc23)cc1	1.5%	-15.0%	u	7.6%	-12.4%	6.5
CCN1C(=O)[C@H]2[C@@H](c3ccc(-c4cccc(Cl)c4)cc3)N[C@@](CC(C)C)(C(=O)OC)[C@H]2C1=O	x	-14.2%	8.2%	-25.1%	u	26.9
CC(=NNC(=S)N1CCN(c2ccccn2)CC1)c1ccccn1	x	i	u	-8.8%	-1.9%	-13.8
CC(C)C[C@H](CO)N(Cc1ccccc1)S(=O)(=O)N(Cc1ccccc1)[C@@H](CO)CC(C)C	x	14.1µM*!	u	u	u	u
COC(=O)c1cc2c(n(-c3ccccc3)c1=O)CCCC2=O	x	i	33.9%	1.6%	0.0%	-12.9
COC(=O)c1cc(C)[nH]c2c(C)cc3nc4ccccc4c3c12	-16.4%	u	10µM*	u	-26.4%	31.1
Cc1cccc(CN2CCC(C(=O)Nc3ccc(-n4nc(C)cc4C)cc3)CC2)n1	0.0%	-7.9%	8.8%	-16.0%	-23.5%	u
CC1(C(=O)Nc2ccc3[nH]ncc3c2)CCN1C(=O)Cc1ccc(-c2ccccc2)cc1 (stereo unspecified)	x	-21.4%	x	39.8µM*	-23.7%	u
CCOC(=O)/C(C#N)=C/c1cc(C)n(-c2ccc(C)cc2)c1C	0.0%	-11.3%[1.46 µM]	8.91µM*	-8.4%	-25.5%	68.1
Cc1cc(C(=O)O)ccc1-c1ccc(/C=C2\NC(=O)N(Cc3ccccc3Cl)C2=O)o1	50.1µM*	-10.0%	7.0%	-6.5%	-2.9%	x
Cc1ccc(OCc2cc(=O)n3cc(C)sc3n2)c(C)c1	6.1%	-6.1%	x	20.9%	-4.2%	-100.6*
CCOc1ccc(N2C(=O)CC(N3CCN(c4ccc(F)cc4)CC3)C2=O)cc1 (stereo unspecified)	44.7µM*	x	12.8%	-13.6%	x	63.7
Cc1cc(C)n(CCN(C)C(=O)CCc2nnc(-c3ccc4c(c3)OCO4)o2)n1	0.0%	i	-4.6%	11.6%	-11.5%	-27.8
Cc1ccc(OCC(=O)c2cc(C)n(-c3cc(C)on3)c2C)c([N+](=O)[O-])n1	u	-13.1%	u	11.6%	-13.7%	-22.6
